Screening data: PubChem, several laboratories
Rtt109 Vps75 = inhibitors of C. albicans Rtt109/Vps75 HAT, primary screen, biochemical, ThioGlo CoA-SH fluorescence, plate reader; Histone acetyltransferase RTT109 (Candida albicans (strain SC5314 / ATCC MYA-2876)), …; purified Rtt109/Vps75, 4 h; inhibition, % at 34.9 µM; 330,000 compounds, 0.16% hits; AID 540336, 2011;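 active = inhibition of at least 50% in every replicate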
dFosB act-1 = activators of delta FosB homodimer, primary screen, biochemical, fluorescence polarization, TAMRA-CDK5 oligo, single point | Protein FosB (Mus musculus), P13346 | purified delta FosB; percent of positive-control signal above neutral wells | activation, % at 25 µM | 340,000 compounds, 0.99% hits;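 active = mean activation above about 17%, with every replicate also reaching it, limit read from the data, passing the limit was not always enough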
SMARCA2 act = SMARCA2 (BRM) function activators, primary screen, cell-based, luminescence, high throughput; MG213 cells, MMTV-luciferase reporter, dexamethasone, overnight; activation, % at 9.1 µM; 370,000 compounds, 1% hits; AID 652017, 2013; in the data active = activation above about 7.8%;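 note: 0% = vehicle wells and 100% = reference activator wells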
CDK5 inh = inhibitors of human CDK5/p35 kinase, primary screen, biochemical, single concentration. Recombinant CDK5/p35, ADP-Glo luminescence, 60 min. Cyclin-dependent kinase 5 (Homo sapiens) + Cyclin-dependent kinase 5 activator 1 (Homo …. inhibition, % at 10 µM. 330,000 compounds, 0.01% hits;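 active = highest replicate inhibition of at least 50% and at least 75% of replicates reaching 50%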;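 note: plate controls were DMSO neutral control for no effect and GW8510 at 10 µM for full effect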
Target sequence (Q00535 whole entry, looked up): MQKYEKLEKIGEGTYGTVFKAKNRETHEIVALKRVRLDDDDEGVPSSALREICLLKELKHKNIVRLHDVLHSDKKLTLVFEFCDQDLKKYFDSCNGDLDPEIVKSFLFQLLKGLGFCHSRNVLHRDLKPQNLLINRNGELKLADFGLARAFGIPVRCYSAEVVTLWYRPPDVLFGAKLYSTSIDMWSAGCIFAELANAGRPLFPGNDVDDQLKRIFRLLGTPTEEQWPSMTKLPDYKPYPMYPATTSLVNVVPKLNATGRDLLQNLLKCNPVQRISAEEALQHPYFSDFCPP
Target sequence (Q15078 whole entry, looked up): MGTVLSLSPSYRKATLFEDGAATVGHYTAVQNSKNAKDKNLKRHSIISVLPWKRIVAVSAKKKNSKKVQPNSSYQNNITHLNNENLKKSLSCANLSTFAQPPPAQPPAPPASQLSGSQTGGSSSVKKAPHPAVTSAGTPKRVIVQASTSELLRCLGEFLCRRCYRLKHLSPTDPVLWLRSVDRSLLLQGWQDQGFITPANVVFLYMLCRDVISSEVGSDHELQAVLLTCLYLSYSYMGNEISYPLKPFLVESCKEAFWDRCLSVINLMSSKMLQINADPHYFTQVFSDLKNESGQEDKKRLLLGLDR
esBAF inh = Bmi1 luciferase reporter increase in mESCs, primary screen, esBAF inhibitor project, mouse ES cells, Bmi1 luciferase knock-in, single point | 350,000 compounds, 2% hits | 24 h; 100% = twice the neutral-well signal | reporter increase, % at 12.5 µM; in the data active = activation above about 40%;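 note: 0% = median of the plate's neutral control wells and 100% = double that signal; a rise in the Bmi1 reporter signal indicates esBAF inhibition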
DYRK1A inh = rat Dyrk1A kinase inhibitors, primary screen, biochemical, single point, plate reader. 310,000 compounds, 0.43% hits. inhibition, % at 12.5 µM. AID 504441, 2011. ADP-Glo luminescence, NFATc1 peptide. Dual specificity tyrosine-phosphorylation-regulated kinase 1A (Rattus norvegicus), Q63470; in the data active = inhibition above about 50%;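 note: plate controls were vehicle with enzyme for no effect and no enzyme for full effect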
dFosB act-2 = activators of mouse delta FosB DNA binding, confirmation, biochemical, fluorescence polarization, TAMRA-CDK5 oligo, cherry-picked samples; shares compounds with dFosB act-1; purified delta FosB; normalised: neutral wells 0, positive control 100; activation, % at 24.9 µM; 2,400 tested, under 10 active; AID 588690, 2011;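 active = highest replicate activation at or above 34% and every replicate reaching that threshold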;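 note: higher polarization means more probe DNA bound by delta FosB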
Numbers without * were called inactive. Sampled rows, rich in hits. Any-hit rate of the full collection: about 3.2%.

For O=C(COC(=O)c1cc([N+](=O)[O-])ccc1NCCO)Nc1cccc(S(=O)(=O)N2CCCC2)c1 the results were Rtt109 Vps75 11, dFosB act-1 31*, SMARCA2 act -3, CDK5 inh -1, esBAF inh -4, DYRK1A inh 0 and dFosB act-2 1.
For COc1ccc(CNC(=O)Cn2ncn3c(cc4ccccc43)c2=O)cc1 the results were Rtt109 Vps75 -6, dFosB act-1 73*, SMARCA2 act 0, CDK5 inh 0, esBAF inh 4, DYRK1A inh 6 and dFosB act-2 1.
`CCOC(=O)c1ccc(-n2c(CN3CCOCC3)nc3ccc([N+](=O)[O-])cc3c2=O)cc1` gave Rtt109 Vps75 7, dFosB act-1 -10, SMARCA2 act 1, CDK5 inh -8, esBAF inh -1 and DYRK1A inh 12.
`CC(C)(C)NC(=O)CN(C(=O)Cn1nnc(-c2ccc(Cl)cc2)n1)C1CCN(Cc2ccccc2)CC1` gave Rtt109 Vps75 11, dFosB act-1 26*, CDK5 inh 0, DYRK1A inh 1 and dFosB act-2 -1.
Screening C[C@]12CC[C@H](O)CC1=C[C@H](O)C1C2CC[C@@]2(C)C1CC[C@@]2(O)C#Cc1ccc(CN)cc1 (some centres undefined) returned Rtt109 Vps75 7, dFosB act-1 24*, SMARCA2 act -3, CDK5 inh -1, DYRK1A inh 0 and dFosB act-2 3.
`COc1ccc(S(=O)(=O)N(C)C[C@H]2Oc3ccc(NS(=O)(=O)c4ccccc4)cc3C(=O)N([C@@H](C)CO)C[C@@H]2C)cc1` gave esBAF inh -2.
`CCCNC(=O)C[C@H]1CC[C@@H]2[C@H](COc3ccc(NC(=O)CCC)cc3C(=O)N2C)O1` gave esBAF inh -1.
Screening Cc1ccc(NC(=O)CC2S/C(=N/N=C/c3ccco3)NC2=O)cc1Cl (centres undefined) returned Rtt109 Vps75 -6, dFosB act-1 33*, SMARCA2 act 1, CDK5 inh -2, DYRK1A inh 5 and dFosB act-2 -1.
Screening COc1ccc(-c2cc(=O)oc3cc(OCC(=O)Nc4ccc(CCO)cc4)ccc23)cc1 returned Rtt109 Vps75 -10, dFosB act-1 22*, SMARCA2 act -2, CDK5 inh -1, esBAF inh 0, DYRK1A inh -6 and dFosB act-2 1.
`O=C(CN1C(=O)S/C(=C\c2ccc(Cl)cc2)C1=O)NC1C=CS(=O)(=O)C1` (centres undefined) gave Rtt109 Vps75 -7, dFosB act-1 20*, SMARCA2 act -4, CDK5 inh 1, esBAF inh 4, DYRK1A inh -5 and dFosB act-2 5.
`CC(Oc1ccc(Cl)cc1Cl)c1nc(-c2ccc(NC(=O)c3cccnc3)cc2)no1` (centres undefined) gave Rtt109 Vps75 -4, dFosB act-1 -9, SMARCA2 act 0, CDK5 inh -4, esBAF inh 11 and DYRK1A inh 10.
`O=C(Nc1nnc(CCc2ccccc2)s1)c1ccco1` gave Rtt109 Vps75 -9, dFosB act-1 -5, SMARCA2 act 0, CDK5 inh 0, esBAF inh 23 and DYRK1A inh 0.
O=C(C[C@H]1C[C@H]2c3cc(NC(=O)C4CCC4)ccc3O[C@H]2[C@H](CO)O1)NCc1ccc2c(c1)OCO2 was read as esBAF inh -2.
O=C(CSc1nnc(NC(=O)c2ccco2)s1)Nc1ccc(F)cc1 was read as dFosB act-1 19*, SMARCA2 act -2, CDK5 inh -2, esBAF inh 12, DYRK1A inh 5 and dFosB act-2 -5.
CCOc1ccc(S(=O)(=O)Nc2nc3ccccc3nc2-n2ccc(=NC(=O)c3cccs3)cc2)cc1 was read as Rtt109 Vps75 3, dFosB act-1 40*, SMARCA2 act 0, CDK5 inh 0, esBAF inh 5, DYRK1A inh -2 and dFosB act-2 6.
For COc1ccc2nc(N(CCN(C)C)C(=O)c3ccc(C(=O)c4ccccc4)cc3)sc2c1 the results were Rtt109 Vps75 17, dFosB act-1 31*, SMARCA2 act -1, CDK5 inh 0, esBAF inh -2, DYRK1A inh 0 and dFosB act-2 0.
Screening CN1c2ccc(-c3ccccc3)cc2[C@@H]2[C@@H](CCN2C(=O)Cc2cccnc2)[C@H]1CO returned esBAF inh -6.
`O=C(Nc1ncc(Cc2ccc(C(F)(F)F)cc2)s1)c1ccc(-c2cccc([N+](=O)[O-])c2)o1` gave Rtt109 Vps75 -4, dFosB act-1 13, SMARCA2 act 2, CDK5 inh -1 and DYRK1A inh 1.
Cc1cc(NC(=O)CSc2nc3c(c(=O)n2-c2ccc(Br)cc2)SCC3)no1 was read as Rtt109 Vps75 -1, dFosB act-1 42*, SMARCA2 act 0, CDK5 inh 0, esBAF inh -7, DYRK1A inh 1 and dFosB act-2 6.
For Cc1ccc(NC(=O)Cn2nnc(C(=O)Nc3ccc(C)c(C)c3)c2N)cc1 the results were Rtt109 Vps75 7, dFosB act-1 120*, SMARCA2 act 3, CDK5 inh 0, DYRK1A inh 0 and dFosB act-2 -6.
`O=C(COC(=O)c1n[nH]c2ccccc12)Nc1ccc([N+](=O)[O-])cc1` gave Rtt109 Vps75 5, dFosB act-1 14, SMARCA2 act -3, CDK5 inh -1 and DYRK1A inh -1.
`CO[C@H]1CN(C)C(=O)c2ccc(NC(=O)C3CCCC3)cc2OC[C@@H](C)N(C(=O)CC2CC2)C[C@H]1C` gave esBAF inh 1.
Screening COc1cccc(CN2CCSCC2)c1OC returned Rtt109 Vps75 -6, dFosB act-1 3, SMARCA2 act 1, CDK5 inh 0, esBAF inh -7 and DYRK1A inh 14.
CCCNC(=O)C[C@H]1CC[C@@H]2[C@H](COc3ccc(NC(=O)Nc4ccccc4)cc3C(=O)N2C)O1 was read as esBAF inh -4.
Cc1cc2cc(CNC(=O)c3ccc(S(=O)(=O)N4CCCCC4)cc3)ccc2n1C was read as Rtt109 Vps75 -3, dFosB act-1 33*, SMARCA2 act -4, CDK5 inh 0, esBAF inh 1, DYRK1A inh 1 and dFosB act-2 2.
For N#C/C(=C\c1ccc[nH]1)C(=O)Nc1ccccc1Cl the results were Rtt109 Vps75 -18, dFosB act-1 66*, SMARCA2 act 1, CDK5 inh 0, esBAF inh 28, DYRK1A inh -1 and dFosB act-2 3.
